Measurements from PubChem BioAssay.
Calls of active or inactive are those of the source.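 How the source made its calls: active means compounds killing one labelled cell type while sparing the other, by normalised counts and ratio limits, not self-fluorescent; inactive means the rest.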

Test: EMT-state selective cytotoxicity in co-culture – imaging, PC-3E GFP, TEM4-18 mCherry, primary screen (AID 1345086);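 further: cells exposed to compound for 72 h before imaging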;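 on red/green cell ratio (normalised): normalised mesenchymal count divided by normalised epithelial count so high means epithelial killing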
Details: PC-3E GFP / TEM4-18 mCherry co-culture, imaging cell counts, at 1 µM; for red/green cell ratio (normalised): actives lie on both sides, counts scaled to control wells, 1 = unselective
[1] = measured here: epithelial PC-3E GFP cell survival
[2] = measured here: mesenchymal TEM4-18 mCherry cell survival

Row | SMILES | red/green cell ratio (normalised) | normalised cell number [1] | normalised cell number [2]
1 | NC(CSSCC(N)C(=O)O)C(=O)O (stereo not given) | 0.92 (inactive) | 1.24 | 1.15
2 | COC1=CC[C@@]2(C)[C@@](O)(CC[C@H]3Cc4c([nH]c5ccccc45)[C@@]32C)[C@@]12CC(=O)[C@](O)(C(C)(C)OC(C)=O)O2 | 0.97 (inactive) | 1.15 | 1.11
3 | C[C@H]1[C@H](C)CC[C@]2(C(=O)O)CC[C@]3(C)C(=CCC4[C@@]5(C)C[C@@H](O)[C@H](O)[C@@](C)(CO)C5CC[C@]43C)[C@H]12 (stereo not given in full) | 1.16 (inactive) | 0.97 | 1.13
4 | O=C1C=CC2(Oc3cccc4cccc(c34)O2)[C@H]2[C@H]1[C@@H](O)CC[C@H]2O | 1.07 (inactive) | 0.95 | 1.01
5 | OCC1O[C@H](O[C@H]2OC(CO)[C@@H](O)[C@@H](O)C2O)C(O)[C@H](O)[C@@H]1O (stereo not given in full) | 1.12 (inactive) | 1.01 | 1.13
6 | C=C1C/C=C(\C)CC[C@@H]2[C@@H]1CC2(C)C | 1.09 (inactive) | 0.98 | 1.07
7 | CC(=O)OCC(=O)[C@H]1CCC2C3CC=C4C[C@@H](O)CC[C@]4(C)C3CC[C@@]21C (stereo not given in full) | 0.94 (inactive) | 0.99 | 0.93
8 | COC(=O)C[C@@H]1C2(C)C(=O)[C@@H](CC3=C4CC(O)O[C@@H](c5ccoc5)[C@]4(C)CCC32)[C@H](O)C1(C)C (stereo not given in full) | 1.16 (inactive) | 0.99 | 1.14
9 | NC(=O)c1cc(F)c(F)cc1F | 0.98 (inactive) | 1.12 | 1.09
10 | C=C1OC(=O)c2c(OC)cc(OC)c(C)c2C1C (stereo not given) | 1 (inactive) | 0.98 | 0.98
11 | CO[C@@H]1CC(=O)c2cccc3c2C12Oc1ccc(O)c4c1[C@](O3)(O2)C1O[C@@H]1[C@@H]4O (stereo not given in full) | 0.98 (inactive) | 1 | 0.98
12 | CC(=O)OCC1O[C@H](Sc2ccc(C)cc2)[C@@H]2[C@@H](OC(=O)N2C(C)=O)C1OC(C)=O (stereo not given in full) | 0.77 (inactive) | 1.36 | 1.05
13 | CC(C)=CCCC(C)[C@@H]1CC[C@]2(C)C3=C(CC[C@@]12C)C1(C)CC[C@H](O)C(C)(C)C1CC3 (stereo not given in full) | 0.9 (inactive) | 1.09 | 0.98
14 | COc1c(N2CC[C@@H](CN)C2)c(F)cc2c(=O)c(C(=O)O)cn(Cc3ccc4ccccc4c3)c12 | 1.09 (inactive) | 0.86 | 0.93
15 | CC(=O)N[C@@H]1[C@@H](OC(C)C(=O)O)[C@H](O)[C@@H](CO)O[C@H]1O (stereo not given in full) | 0.95 (inactive) | 1.06 | 1
16 | Cc1[nH]cc[n+]1CC1CCC2C(C1=O)c1ccccc1N2C (stereo not given) | 0.73 (inactive) | 1.19 | 0.87
17 | CC1CC2OC2/C=C/C(O)CC(=O)O1 (stereo not given) | 0.97 (inactive) | 1.06 | 1.02
18 | Cc1ccc(S[C@H]2OC(COCc3ccccc3)C(OC(=O)CCC(=O)O)[C@@H]3OC(=O)N[C@H]23)cc1 (stereo not given in full) | 0.99 (inactive) | 1.11 | 1.1
19 | COc1cc(C)c(Oc2cc(C)cc(O)c2O)c(O)c1 | 0.97 (inactive) | 1.18 | 1.15
20 | C=C1[C@@H](C)C2[C@H](Cc3c[nH]c4ccccc34)NC(=O)[C@]23C(=O)/C=C/C(=O)[C@H](OC(C)=O)/C(C)=C/[C@@H](C)C/C=C/[C@H]3[C@@H]1O (stereo not given in full) | 1.13 (inactive) | 0.94 | 1.06
21 | C=C1OC(=O)C23C(O)C(=O)CC(OC12)C3C (stereo not given) | 0.89 (inactive) | 1.19 | 1.06
22 | O=c1c2cc(O)c(O)cc2oc2cc(O)c(C3O[C@H](CO)[C@H](O)[C@@H](O)[C@H]3O)c(O)c12 (stereo not given in full) | 0.86 (inactive) | 0.99 | 0.85
23 | CC(=O)O[C@@H]1CC2C(C)(C)[C@H](O)C[C@H](O)[C@]2(C)C2CC[C@@]3(C)[C@H](c4ccoc4)OC(=O)[C@H]4O[C@]43[C@@]21C (stereo not given in full) | 1.01 (inactive) | 1.01 | 1.03
24 | CC(C)CCCC(C)[C@H]1CCC2C3C(=O)C=C4C[C@@H](O)CC[C@]4(C)C3CC[C@@]21C (stereo not given in full) | 0.98 (inactive) | 0.98 | 0.95
25 | CC/C=C\[C@H](O)[C@H](O)C1=C(C)C(=O)[C@]2(O1)C(=O)N[C@@](OC)(C(=O)c1ccccc1)[C@@H]2O | 1.21 (inactive) | 0.79 | 0.95
26 | Cc1ccc(S[C@H]2OC(COS(=O)(=O)c3ccc(C)cc3)C(O)[C@@H]3OC(=O)N[C@H]23)cc1 (stereo not given in full) | 0.86 (inactive) | 1.19 | 1.02
27 | CC1(C)C(C(=O)O)N2C(=O)C[C@H]2S1(=O)=O (stereo not given in full) | 0.69 (inactive) | 1.22 | 0.84
28 | COc1ccc2oc(-c3ccccc3)c(OC)c(=O)c2c1 | 0.79 (inactive) | 1.37 | 1.08
29 | CC(C)=CCC[C@H](C)[C@H]1CC[C@]2(C)C[C@@H]3C(C)=CC(=O)[C@@H]3/C(C=O)=C\C[C@@H]12 | 0.9 (inactive) | 1.16 | 1.04
30 | C[C@H](O)CCc1ccc(C(=O)O)nc1 | 0.97 (inactive) | 1.16 | 1.13
